One experiment concerns the target C19orf48. In words: pooled miR-30 sensor sort-seq; sequence = guide strand. The note with it: shRNA.
Regarding TCTCCTGGGTGTGTGGCTCAGC, the sensor-assay potency score (higher = more potent) is -0.768. Still for that read-out and setting: next, TTGTGCACTGGGTTGGGTCCCA: -0.4; AAGTCCTTGTGCACTGGGTTGG: -0.738. Still for that read-out and setting: to CCACTTATCCACCTTCTCCTGG belongs -1.46; to ATAGGCCTGGTCACAATAGGGA, -0.793.

Another experiment has as its target C19orf61. Described as above. The note with it: shRNA.
Consider TTCTTCTCGGTGAGGATCGTGT, for which the sensor-assay potency score (higher = more potent) is -0.682.

As for TTGCATTGTAACATGGACAGAG, the sensor-assay potency score (higher = more potent) worked out at 0.588. TTCTCGGTGAGGATCGTGTGTG had a sensor-assay potency score (higher = more potent) of -0.797. TCATCCACCAACTTGATGCTGT yielded a sensor-assay potency score (higher = more potent) of 0.069. For TAAAGAGCTCTCCAGACCCTGC, the sensor-assay potency score (higher = more potent) is -0.972. On the same count and under the same terms, next, TTCTGCATGACGGAAGTGCTTG: -0.495; TAAGTTGACCTCAGAGTCCAGG: -0.418; TTGACCGCTCTGCTGGAGGTTT: -0.879. TCTGCTGTCTGCAGGAACCTGT yielded a sensor-assay potency score (higher = more potent) of -0.731. Turning to TTGGCTGACAACAATGACATGA, the sensor-assay potency score (higher = more potent) came out at 0.194. Still for that read-out and setting: next, TTGGGTAATAAAGAAGTCGATG: -0.372. Same read-out and setting: next, TTTGCGGTCATTATTGATGAGA: -1.14.

The target in the next experiment is C1GALT1C1. The description is as above. Conditions: shRNA.
TTTGTTAGGAGCTTGTAGGTGA yielded a sensor-assay potency score (higher = more potent) of 0.841.

Regarding TTTTCATTGATTCTACACTTAA, the sensor-assay potency score (higher = more potent) is -1.52. On to TTTTCAATGATAGCAAACGTAG, for which the sensor-assay potency score (higher = more potent) was -1.07.

TACATCATCACATGCATCTGAT: the sensor-assay potency score (higher = more potent) is -0.0617. The same measure, in the same setting: next, TTTATCTTCAGATATCTTCCAA: 0.63. Sequence TTTGGTATTAAATACATCTTTT registered a sensor-assay potency score (higher = more potent) of -0.97.

Sequence TATCTGAACAACAGCCTTCTAC came in with a sensor-assay potency score (higher = more potent) of -0.664. In turn, TTATCTTCAGATATCTTCCAAA showed a sensor-assay potency score (higher = more potent) of -0.897. Sequence ATAATGACAACACACGTCCTAT returned a sensor-assay potency score (higher = more potent) of -0.903. On to TAAGTCTTTTCATTGATTCTAC, for which the sensor-assay potency score (higher = more potent) was -0.486.

Consider TATCTTCTTTGTTAGGAGCTTG, for which the sensor-assay potency score (higher = more potent) was -0.577. TTAATTGACTCAAACACTTTAA yielded a sensor-assay potency score (higher = more potent) of -1.19.

Another experiment has as its target C1QL1. The description is as above. The note with it: shRNA.
In turn, TATTTGTTGCTGTTGCCGCCGT gave a sensor-assay potency score (higher = more potent) of -0.708.

In the case of TTGCACGTAAACTTGCCGCTGG, the sensor-assay potency score (higher = more potent) amounted to 0.439.

Consider TATAACTTTGGTCAGACGGGGC, for which the sensor-assay potency score (higher = more potent) was -0.517. Turning to TCAAACTTGAGTACCTCGTAAC, the sensor-assay potency score (higher = more potent) was -0.701. TAGTTGTTGCCTAGGTTGGTGA registered a sensor-assay potency score (higher = more potent) of -1.01. For the sequence TCCAGGTGCAGGATCACGCTGT, the sensor-assay potency score (higher = more potent) was -0.765. Take TTGAGTACCTCGTAACCCTCGT: the sensor-assay potency score (higher = more potent) is -0.551.

Sequence TGCAGGATCACGCTGTTGCTGG yielded a sensor-assay potency score (higher = more potent) of -1.19. Same read-out and setting: next, TAGGGGTCGCACACCATGCGGC: -0.617.

The sequence TTTGCCTCCATCCAGCTTGATG came in with a sensor-assay potency score (higher = more potent) of -1.62. With TTTGTTGCTGTTGCCGCCGTGT, the sensor-assay potency score (higher = more potent) is -0.647.

For the origin of these results see the OligoGym collection.
Further: reference of the scale not given here.
